# Mito fusion yeast: qHTS Assay for Small Molecule Inhibitors of Mitochondrial Division or Activators of Mitochondrial Fusion; S. cerevisiae fusion-defective mutant growth rescue, CellTiterGlo 48 h; Potency, µM (doses to about 46.1 µM), for inactives: top-dose growth rescue (activation), usual class: activators; 320,000 compounds, 0.23% hits; AID 485298, 2010; further: % of control where 0% means no effect; nearly all actives have a fitted effect of over 45% in size
#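 Growth-rescue viability read-out: after 48 h at the non-permissive 37C in glycerol/ethanol YPEG, yeast mitochondrial fusion mutants are measured by CellTiterGlo luminescence; compounds (23 nl pinned per well) restoring growth score as division inhibitors or fusion activators.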
# GLS inh: qHTS for Inhibitors of Glutaminase (GLS) | GLS enzymatic activity, qHTS titration | Potency, µM (top dose mostly 45.5 µM), inactives show top-dose activity change, negative = inhibition, most hits filed as inhibitors | 410,000 compounds, 0.21% hits; further: on the % scale 0 is the no-effect control and ±100 the full control effect
# Target sequence (O94925 whole entry, looked up): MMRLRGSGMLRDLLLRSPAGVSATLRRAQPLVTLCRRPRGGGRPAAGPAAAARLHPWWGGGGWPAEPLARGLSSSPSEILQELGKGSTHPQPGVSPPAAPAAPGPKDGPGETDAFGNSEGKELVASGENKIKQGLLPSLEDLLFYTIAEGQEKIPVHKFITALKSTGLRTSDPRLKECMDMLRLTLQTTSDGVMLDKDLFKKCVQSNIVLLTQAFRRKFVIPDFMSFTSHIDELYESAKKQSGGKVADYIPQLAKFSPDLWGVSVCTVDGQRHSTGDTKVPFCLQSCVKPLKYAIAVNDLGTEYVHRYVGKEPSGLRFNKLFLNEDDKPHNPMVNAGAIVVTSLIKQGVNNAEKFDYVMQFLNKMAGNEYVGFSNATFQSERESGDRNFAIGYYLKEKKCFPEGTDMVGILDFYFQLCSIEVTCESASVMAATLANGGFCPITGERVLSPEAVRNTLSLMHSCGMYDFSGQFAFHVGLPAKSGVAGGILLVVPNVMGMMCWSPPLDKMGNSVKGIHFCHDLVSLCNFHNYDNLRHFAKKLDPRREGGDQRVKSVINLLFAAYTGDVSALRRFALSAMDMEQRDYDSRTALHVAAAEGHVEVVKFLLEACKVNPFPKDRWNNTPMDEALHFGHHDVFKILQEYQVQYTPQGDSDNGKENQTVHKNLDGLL
#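 hKGA in 45 mM KH2PO4 pH 8.2, 0.02% Tween-20 with pin-transferred compounds; 1 mM L-glutamine (stock) plus glutamate oxidase/HRP/Amplex Red coupling added. Fluorescence read initially and after 30 min at RT.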
# PKM2 act: qHTS Assay for Activators of Human Muscle isoform 2 Pyruvate Kinase; Pyruvate kinase PKM (Homo sapiens), P14618; purified PKM2, Kinase-Glo ATP luminescence, activation; response scale: 0% is enzyme alone, no compound; Potency, µM (highest dose often 57.5 µM), for the others: top-dose activation, hits mostly activators; 260,000 compounds, 0.34% hits; AID 1631, 2009; further: on the % scale 0 is the no-effect control and ±100 the full control effect; nearly all actives have a fitted effect of over 55% in size
#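 Purified hPK-M2 (>95% pure) converted ADP (0.1 mM final) to ATP with 0.5 mM PEP in 50 mM imidazole pH7.2, KCl, MgCl2, Tween 20, BSA; 1 h at room temperature. ATP detected by Kinase-Glo luminescence.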
# PLK1 PBD block: qHTS for Inhibitors of PLK1-PDB (polo-like kinase 1 - polo-box domain): Primary Screen. Serine/threonine-protein kinase PLK1 (Homo sapiens), P53350. Potency, µM, for the others: max response, negative = inhibition, actives largely listed as inhibitors. Plk1 PBD binding of FITC phosphopeptide, fluorescence polarization. 360,000 compounds, 2.8% hits; further: series mostly up to about 57 µM; on the % scale 0 is the no-effect control and ±100 the full control effect; nearly all actives have a fitted effect of over 65% in size
# GCN5L2 inh: qHTS Assay for Inhibitors of GCN5L2 | Potency, µM (series often up to 58.9 µM), without a hit: at the top dose activity change, negative = inhibition, usual class: inhibitors | GCN5L2 HAT assay, ThioGlo1 CoA-SH fluorescence | 390,000 compounds, 0.21% hits | AID 504327, 2011 | Histone acetyltransferase KAT2A (Homo sapiens), Q92830; further: on the % scale 0 is the no-effect control and ±100 the full control effect
#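 Fluorescence readout, Ex340nm/Em540nm: ThioGlo1 (50uM final) reacts with free CoA thiol released as 20nM GCN5L2 acetylates H3(1-25) peptide (75uM) using acetyl-CoA (70uM). Compound and enzyme sat 15 min beforehand; 20 min room-temperature reaction.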
# VDR inh: Inhibitors of the vitamin D receptor (VDR): qHTS | Vitamin D3 receptor (Homo sapiens), P11473 | VDR-SRC2-3 peptide fluorescence polarization, 2 h | Potency, µM, for inactives: max response, negative = inhibition, most hits filed as inhibitors | 400,000 compounds, 0.93% hits | AID 504847, 2011; further: on the % scale 0 is the no-effect control and ±100 the full control effect
#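 Two reagent solutions held at 4 deg C in the dark were dispensed, compounds pinned at 23 nl, and the mixture incubated 2 h at room temperature. Read-out: fluorescence polarization of VDR–SRC2-3 peptide binding.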
# The depositor's hits bear a star; ? = inconclusive; nt = not tested or not shown; ! = not active in a repeat; [ ] = another dose, or the depositor's remark. Compounds with a hit are over-represented: about 3.4% of the library has one in this group of screens. The call rests on the fitted dose curve; in most records, active means well fitted curve in the direction sought with a large enough effect; inconclusive means small, poorly fitted or top-dose-only effect, or another doubt; inactive means no such curve, though single readings can be large; an effect the other way counts as inactive or inconclusive. Potency means the concentration at half of the fitted maximal effect.
SMILES,Mito fusion yeast,GLS inh,PKM2 act,PLK1 PBD block,GCN5L2 inh,VDR inh
COc1ccc(CCn2c(=S)[nH]c(=O)c3c(C)cc(C)nc32)cc1OC,nt,nt,nt,nt,nt,-15%
O=C(COc1ccc2ccc(=O)oc2c1)NCCCn1ccnc1,-5%,2%,7%[0.46 µM],-3%,-1%,5%
COc1ccc(NC(=O)CSc2nc(-c3ccc(OC)c(OC)c3)[nH]c2-c2ccc(C)cc2)cc1,nt,-8%,nt,nt,-8%,13%
COc1c(Cl)cc(-c2noc(C)c2C(=O)NCc2ccccc2)cc1Cl,3%,14%,3%,30µM*,-3%,-16%
O=C(C1=C(O)C(=O)N(CC2CCCO2)C1c1ccc(Cl)cc1Cl)c1ccco1 (stereo unspecified),-7%,-7%,0%,-11%,-17%,-1%
CCn1c2ccccc2c2n[nH]c(=S)nc21,-7%,-15%,nt,?,19%,-1%
COc1ccc([N+](=O)[O-])cc1N(CC(=O)N1CCN(Cc2ccccc2)CC1)S(C)(=O)=O,2%,?,1%,12µM*,1%,50µM*
COc1cccc(Cn2cnc3c2c(=O)n(C)c(=O)n3C)c1,nt,1%,nt,nt,1%,-8%
Cc1csc(NC(=O)CSc2nc3[nH]ncc3c(=O)[nH]2)n1,24%,29%,-7%,21µM*,0%,?
CC1CCN(C2=C(NS(=O)(=O)c3ccccc3)C(=O)c3ccccc3C2=O)CC1,?,?,-6%,-7%,-8%,0%
Cc1nc(N=Nc2cc([N+](=O)[O-])ccc2Cl)c(COP(=O)(O)O)c(C=O)c1O,nt,nt,nt,nt,?,45µM*
CC(SCc1cc(=O)n2c([nH]c3ccccc32)c1C#N)C(=O)O (stereo unspecified),0%,?,-1%,13µM*,-2%,79µM*
COc1cc(CNCc2c(C(=O)O)c(C)n(Cc3cccc(Cl)c3)c2C)cc(OC)c1OC,nt,1%,nt,nt,-1%,6%
COc1ccc(N2CCC(CNC(=S)Nc3ccc(C)cc3C)C2)cc1 (stereo unspecified),?,29%,1%,?,-23%,-12%
CNC(=O)COc1ccc(S(=O)(=O)N2CCCC2)cc1,2%,?,-1%,5.3µM*,-7%,50µM*
COc1ccc(/C=C2/CCC(CN3CCOCC3)C2=O)cc1 (stereo unspecified),nt,14%,nt,5.3µM*,nt,?
CCCC(=O)N(c1ccc2oc(=O)sc2c1)S(=O)(=O)c1cccs1,-10%,11%,?,-21%,-6%,?
Cc1ccccc1C(=O)NCCCNC(=O)c1ccccc1C,nt,-27%,nt,-6%,nt,1%
C/C=C/c1ccc2oc(-c3ccc(O)cc3)c(C)c2c1,nt,nt,nt,nt,nt,7%
CCc1cccc(N(C(=O)c2csnn2)C(C(=O)NC(C)(C)C)c2ccncc2)c1 (stereo unspecified),10%,14%,3%,27µM*,16%,9%
Cc1ccc(S(=O)(=O)c2nc(Nc3ccccc3)sc2Cl)cc1,-3%,29%,13%,30µM*,-5%,-17%
CCc1nc2c(OCc3ccc(C#N)cc3)cccn2c1N(C)C(=O)c1cccs1,nt,-1%,nt,0%,nt,nt
Nc1ncnc2c1nc(Sc1ccc(Cl)cc1)n2[C@H]1OC2COP(=O)(O)O[C@@H]2C1O (stereo partly specified),4%,nt,nt,nt,0%,-1%
CCOc1cc2c(cc1OC)C(c1cccc([N+](=O)[O-])c1)NCC2 (stereo unspecified),-1%,?,2%,4.7µM*,-8%,?
COc1ccc([N+](=O)[O-])cc1NS(=O)(=O)c1cc(C(=O)N2CCN(C)CC2)ccc1OC,3%,5%,nt,0%,0%,2%
SMILES,Mito fusion yeast,GLS inh,PKM2 act,PLK1 PBD block,GCN5L2 inh,VDR inh
COc1ccc(CC(=O)Nc2cc(S(=O)(=O)N3CCCC3)ccc2Cl)c(OC)c1,20%,-5%,nt,-6%,-4%,-4%
CC1(C)SC(=S)N(/N=C/c2ccccc2O)C1N(O)C(=O)Nc1ccccc1 (stereo unspecified),4%,1µM*,-1%,-5%,-16%,12%
Cc1ccccc1CS(=O)(=O)c1ncc(Cl)c(C(=O)Nc2ccc(F)cc2)n1,-79%,9%,nt,19µM*,-10%,-23%
O=C(O)C1CSC(c2ccc3c(c2)OCO3)N1 (stereo unspecified),0%,0%,8%,11µM*,2%,?
O=c1c2c(-c3ccco3)csc2nc(SCc2cn3cccnc3n2)n1-c1ccccc1,-1%,2%,?,24µM*,-9%,-12%
Nc1sc2c(c1C(=O)c1ccccc1)CCCC2,3%,5%,0%,21µM*,-4%,?
CC(=O)Nc1ccc(SCC(=O)c2cc(C)ccc2C)cc1,10%,6%,1%,19µM*,5%,-14%
COc1cccc(C2Nc3c(F)cc(Br)cc3C3C=CCC32)c1OC (stereo unspecified),-6%,-2%,-2%,4%,-1%,-4%
O=C(CN1C(=O)CCSc2ccc(S(=O)(=O)N3CCOCC3)cc21)Nc1ccccc1Cl,7%,-2%,nt,-14%,-9%,11%
O=C(CCCn1c(=O)[nH]c2ccccc2c1=O)NC1CCCCCC1,8%,-6%,0%,5%,-10%,-14%
O=C(NCCc1c[nH]c2ccccc12)C(=O)NCC(c1ccco1)N1CCN(c2ccccc2)CC1 (stereo unspecified),-1%,14%,2%,1%,-1%,-9%
Cc1cc(C(=O)CN2C(=O)C(=O)N(CC(C)C)C2=O)c(C)n1C1CC1,9%,6%,nt,-8%,-12%,-15%
COCCCNc1nc2ccccc2nc1NS(=O)(=O)c1ccc(Cl)cc1,14µM*,6%,nt,-24%,2%,3%
Cc1nn(-c2ccccn2)c2nc(-c3cccs3)cc(C(=O)N3CCOCC3)c12,8%,-10%,0%,12µM*,-23%,?
O=C(CSc1nnc(-c2ccco2)n1Cc1ccccc1)c1ccccc1,5%,5%,10%,-14%,-1%,-21%
CCC(=O)c1c(OCc2ccccc2)ccc2c(C)cc(=O)oc12,23%,nt,17%,nt,-6%,nt
CCCC/C=C/C(NC(=O)c1ccc(C(F)(F)F)cc1)c1ccccc1 (stereo unspecified),nt,nt,-7%,nt,nt,nt
O=C(NC1CCN(C(=S)NCCc2ccccc2)CC1)C1CC1,1%,0%,2%,-14%,1%,9%
CCCNC(=O)c1ccc(-c2nc(CS(=O)(=O)c3ccc(C)cc3)c(C)o2)cc1,nt,0%,nt,nt,1%,2%
COc1ccc(-c2ccc(N(C)C)cc2)cc1C1C2C=CCC(C)C2C(=O)N1Cc1ccccc1 (stereo unspecified),nt,nt,nt,nt,nt,-4%
O=C(O)c1cc(Cl)c2c(c1)[C@@H]1C=CC[C@@H]1[C@H](c1ccc(S(=O)(=O)N3CCOCC3)cc1)N2,3%,13µM*,?,27µM*,?,?
